Reference: PubChem BioAssay (NCATS)
Inconclusive results are not listed. Values without a mark were called inactive. Calls of active or inactive are those of the source. Unless noted, calls come from the whole dose curve.

System: not listed separately
Assay: qHTS for Inhibitors of the Functional Ribonucleoprotein Complex (vRNP) of Lymphocytic Choriomeningitis Arenaviruses (LCMV): Viability assay - alamar blue signal for LCMV Primary Screen (AID 1347085; calls by dose curve; tested in HEK293 reporter line; note: nearly all actives have a fitted effect of over 80% in size)
Settings: alamar blue viability counter-screen, LCMV vRNP screen cells; series mostly up to 57.5 µM; activity change, negative = lower viability: at the top concentration
% is set by controls: 0 for no effect and ±100 for the full control effect.

Compound	activity change, negative = lower viability [%]	Potency
OC(C#CCN1CCCC1)(c1ccccc1)c1ccccc1	9.04	
CCN(CC)CCOC(=O)C(c1ccccc1)C1CCCCC1 (stereo not given)	5.85	
O=C(O)CCC(=O)OC[C@@H](NC(=O)C(Cl)Cl)[C@H](O)c1ccc([N+](=O)[O-])cc1	3.06	
C[C@@H](CN(C)C)CN1c2ccccc2Sc2ccccc21	-10.8	
CCOc1cc(N)c(Cl)cc1C(=O)NCC1CN(Cc2ccc(F)cc2)CCO1 (stereo not given)		inactive
CN1CCN(C2Cc3ccccc3Sc3ccc(Cl)cc32)CC1 (stereo not given)	-31.3	
COc1cc(C(=O)OCCCN2CCCN(CCCOC(=O)c3cc(OC)c(OC)c(OC)c3)CC2)cc(OC)c1OC		inactive
CSc1ccc(/C=C2/C(C)=C(CC(=O)O)c3cc(F)ccc32)cc1	0.152	
O=C(O)CNC(=O)c1ccccc1I	4.51	
COc1cccc(N(C)C(=S)Oc2ccc3c(c2)CCCC3)n1		inactive
c1ccc(OCc2ccc(CCCN3CCOCC3)cc2)cc1	20.3	
CCCCCCCCCCCCOS(=O)(=O)O	2.71	
Cc1nc2sccn2c(=O)c1CCN1CCC(=C(c2ccc(F)cc2)c2ccc(F)cc2)CC1		inactive
CC1(C)[C@@H]2CC[C@@]1(C)C(=O)C2	4.71	
CN(C)CCC(c1ccccc1)c1ccccn1 (stereo not given)		inactive
COc1ccc2c(c1)c(CC(=O)OCC(=O)O)c(C)n2C(=O)c1ccc(Cl)cc1		inactive
CN(C)CCOc1ccccc1Cc1ccccc1	-1.02	
CC(=O)[C@@]1(O)CC[C@H]2[C@@H]3CCC4=CC(=O)CC[C@]4(C)[C@H]3CC[C@@]21C		inactive
OC(CCN1CCCCC1)(c1ccccc1)c1ccccc1	0.488	
Nc1ccn(C2CO[C@H](CO)O2)c(=O)n1 (stereo not given in full)	1.48	

Compound	activity change, negative = lower viability [%]	Potency
Cc1cc(O)c(C(C)C)cc1Cl	10.6	
O=C(OCC(COC(=O)c1cccnc1)(COC(=O)c1cccnc1)COC(=O)c1cccnc1)c1cccnc1	18.9	
Cc1ccc(/C(=C\CN2CCCC2)c2ccccn2)cc1		inactive
Cc1cc(N)c2cc(NC(=O)Nc3ccc4nc(C)cc(N)c4c3)ccc2n1	7.05	
COc1ccc2cc1Oc1ccc(cc1)C[C@H]1c3c(cc4c(c3Oc3cc5c(cc3OC)CCN(C)[C@@H]5C2)OCO4)CCN1C	-10.3	
CCOc1c(N2CCOCC2)cnn(C)c1=O	1.2	
O=C(CCCCCCCCC#CI)Oc1ccccc1	-9.47	
CCCNC(C)(C)COC(=O)c1ccccc1	7.1	
CCC(=O)Oc1ccc2c(c1)CC[C@@H]1[C@@H]2CC[C@@]2(C)[C@H]1C[C@@H](OC(=O)CC)[C@@H]2OC(=O)CC	5.4	
C[C@@H]1C[C@H]2[C@@H]3CCC4=CC(=O)C=C[C@]4(C)[C@@]3(F)[C@@H](O)C[C@]2(C)[C@@]1(O)C(=O)COC(=O)c1ccncc1	-4.93	
CC1(C)[C@H](C(=O)O)N2C(=O)C[C@H]2S1(=O)=O		inactive
Cc1cc(CC(=O)O)n(C)c1C(=O)c1ccc(Cl)cc1	3.34	
CCCCCCCC/C=C\CCCCCCCCN	-1.96	
Nc1c2c(nc3ccccc13)CCCC2		inactive
CC1CC(OC(=O)C(O)c2ccccc2)CC(C)(C)N1C (stereo not given)	12.7	
Cc1cc(O)c(C)c(C)c1O	1.28	
CC(C)NCCCC1(C(N)=O)c2ccccc2-c2ccccc21	30.2	
CC(C(O)c1ccc(O)cc1)N1CCC(Cc2ccccc2)CC1 (stereo not given)	3.33	
N[C@@H](Cc1c[nH]c2ccc(O)cc12)C(=O)O		inactive
C=CCCCCCCCCC(=O)O	-3.9	

Biological target: Nucleoprotein (Lymphocytic choriomeningitis virus (strain Armstrong)) (UniProt P09992)
Sequence (P09992 whole entry, looked up): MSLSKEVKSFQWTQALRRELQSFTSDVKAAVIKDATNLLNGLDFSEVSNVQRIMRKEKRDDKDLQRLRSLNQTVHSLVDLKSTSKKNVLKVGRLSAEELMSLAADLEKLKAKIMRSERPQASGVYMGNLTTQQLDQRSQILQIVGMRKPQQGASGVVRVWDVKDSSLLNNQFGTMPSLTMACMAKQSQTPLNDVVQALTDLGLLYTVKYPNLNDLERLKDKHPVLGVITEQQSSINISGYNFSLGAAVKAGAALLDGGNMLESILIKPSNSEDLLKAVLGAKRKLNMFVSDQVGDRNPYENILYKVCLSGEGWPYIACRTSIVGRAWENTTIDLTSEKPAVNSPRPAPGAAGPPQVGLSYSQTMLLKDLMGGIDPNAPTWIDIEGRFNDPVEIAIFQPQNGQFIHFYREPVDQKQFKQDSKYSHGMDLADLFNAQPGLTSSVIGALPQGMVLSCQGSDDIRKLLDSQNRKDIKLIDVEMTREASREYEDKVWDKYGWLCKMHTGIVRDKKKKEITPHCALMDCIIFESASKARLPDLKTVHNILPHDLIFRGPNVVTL
Assay: qHTS for Inhibitors of the Functional Ribonucleoprotein Complex (vRNP) of Lymphocytic Choriomeningitis Arenaviruses (LCMV): LCMV Primary Screen - GLuc reporter signal (AID 1347086); note: nearly all actives have a fitted effect of over 70% in size
Settings: LCMV minigenome vRNP cell assay, Gaussia luciferase reporter; series mostly up to 57.5 µM; activity change, negative = inhibition: at the top concentration

Compound	activity change, negative = inhibition [%]	Potency
OC(C#CCN1CCCC1)(c1ccccc1)c1ccccc1	1.25	
CCN(CC)CCOC(=O)C(c1ccccc1)C1CCCCC1 (stereo not given)	7.29	
O=C(O)CCC(=O)OC[C@@H](NC(=O)C(Cl)Cl)[C@H](O)c1ccc([N+](=O)[O-])cc1	-3.65	
C[C@@H](CN(C)C)CN1c2ccccc2Sc2ccccc21	-22.4	
CCOc1cc(N)c(Cl)cc1C(=O)NCC1CN(Cc2ccc(F)cc2)CCO1 (stereo not given)		inactive
CN1CCN(C2Cc3ccccc3Sc3ccc(Cl)cc32)CC1 (stereo not given)	-24.3	
COc1cc(C(=O)OCCCN2CCCN(CCCOC(=O)c3cc(OC)c(OC)c(OC)c3)CC2)cc(OC)c1OC	-34.2	
CSc1ccc(/C=C2/C(C)=C(CC(=O)O)c3cc(F)ccc32)cc1	5.84	
O=C(O)CNC(=O)c1ccccc1I	17.2	
COc1cccc(N(C)C(=S)Oc2ccc3c(c2)CCCC3)n1		inactive
c1ccc(OCc2ccc(CCCN3CCOCC3)cc2)cc1	-14.8	
CCCCCCCCCCCCOS(=O)(=O)O	9.4	
Cc1nc2sccn2c(=O)c1CCN1CCC(=C(c2ccc(F)cc2)c2ccc(F)cc2)CC1		inactive
CC1(C)[C@@H]2CC[C@@]1(C)C(=O)C2	13.5	
CN(C)CCC(c1ccccc1)c1ccccn1 (stereo not given)		inactive
COc1ccc2c(c1)c(CC(=O)OCC(=O)O)c(C)n2C(=O)c1ccc(Cl)cc1		inactive
CN(C)CCOc1ccccc1Cc1ccccc1	-4.03	
CC(=O)[C@@]1(O)CC[C@H]2[C@@H]3CCC4=CC(=O)CC[C@]4(C)[C@H]3CC[C@@]21C		inactive
OC(CCN1CCCCC1)(c1ccccc1)c1ccccc1	24.5	
Nc1ccn(C2CO[C@H](CO)O2)c(=O)n1 (stereo not given in full)	39.7	

Compound	activity change, negative = inhibition [%]	Potency
Cc1cc(O)c(C(C)C)cc1Cl	29.4	
O=C(OCC(COC(=O)c1cccnc1)(COC(=O)c1cccnc1)COC(=O)c1cccnc1)c1cccnc1	18.6	
Cc1ccc(/C(=C\CN2CCCC2)c2ccccn2)cc1		inactive
Cc1cc(N)c2cc(NC(=O)Nc3ccc4nc(C)cc(N)c4c3)ccc2n1	14.9	
COc1ccc2cc1Oc1ccc(cc1)C[C@H]1c3c(cc4c(c3Oc3cc5c(cc3OC)CCN(C)[C@@H]5C2)OCO4)CCN1C	-9.34	
CCOc1c(N2CCOCC2)cnn(C)c1=O	6.51	
O=C(CCCCCCCCC#CI)Oc1ccccc1	-0.833	
CCCNC(C)(C)COC(=O)c1ccccc1	-1.03	
CCC(=O)Oc1ccc2c(c1)CC[C@@H]1[C@@H]2CC[C@@]2(C)[C@H]1C[C@@H](OC(=O)CC)[C@@H]2OC(=O)CC	3.4	
C[C@@H]1C[C@H]2[C@@H]3CCC4=CC(=O)C=C[C@]4(C)[C@@]3(F)[C@@H](O)C[C@]2(C)[C@@]1(O)C(=O)COC(=O)c1ccncc1	5.56	
CC1(C)[C@H](C(=O)O)N2C(=O)C[C@H]2S1(=O)=O		inactive
Cc1cc(CC(=O)O)n(C)c1C(=O)c1ccc(Cl)cc1	3.69	
CCCCCCCC/C=C\CCCCCCCCN	24.7	
Nc1c2c(nc3ccccc13)CCCC2		inactive
CC1CC(OC(=O)C(O)c2ccccc2)CC(C)(C)N1C (stereo not given)	13.6	
Cc1cc(O)c(C)c(C)c1O	-6.2	
CC(C)NCCCC1(C(N)=O)c2ccccc2-c2ccccc21	-19.2	
CC(C(O)c1ccc(O)cc1)N1CCC(Cc2ccccc2)CC1 (stereo not given)	1.09	
N[C@@H](Cc1c[nH]c2ccc(O)cc12)C(=O)O		inactive
C=CCCCCCCCCC(=O)O	0.117	
